Screens (PubChem BioAssay)
This is a sample that favours compounds with a hit; in the whole collection about 2.3% have one here.
FUS suppressor: rescues growth of FUS-expressing yeast | AID 1347120 | Potency, µM (titrated, usually from 76.6 µM), most hits filed as activators | 0.24% of 390,000 active | S. cerevisiae FUS-expressing, growth rescue, OD600, 24 h; also: nearly all actives have a fitted effect of over 55% in size
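Quantitative HTS measuring growth restoration of FUS-toxic yeast. Galactose-induced cells (OD 0.005) were exposed 24hr at 30C to compounds at several concentrations, then absorbance at 600 nm was recorded.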
uPA generation: cell surface uPA generation inhibition | AID 540303 | cell surface uPA generation assay, qHTS | 0.31% of 330,000 active | Potency, µM (top dose mostly 38.3 µM), actives largely listed as inhibitors; active = well fitted inhibition curve with a large enough effect; inconclusive = small, poorly fitted or top-dose-only effect; inactive = no such curve, though single readings can be large or run the other way; tested in mouse RAW 264.7 cells; also: nearly all actives have a fitted effect of over 55% in size
BCR signal inh: blocks chronic active B-cell receptor signaling; Potency, µM (highest dose often 46.1 µM), hits mostly inhibitors; AID 493014; ABC-DLBCL IkBa-CBG/CBR reporter, luminescence ratio, 4 h; 0.05% of 340,000 active; active = well fitted inhibition curve with a large enough effect in the signal ratio, with a control signal flat, not every such curve was filed as active; inconclusive = small, poorly fitted or top-dose-only effect, or effect the other way, or a change in a side signal; the % refers to the signal ratio
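Cell line TMD8 (human ABC DLBCL), stably expressing tet-inducible CBG68-IkBa fusion and CBR; IMDM/0.5% FBS; cpd up to 46 uM; dox induction, 4 h, 37C/5% CO2; dual luminescence; green/red ratio; MG132 control.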
aSyn yeast inh: alpha-synuclein toxicity inhibition in yeast; Yeast expressing alpha-synuclein, growth rescue, BacTiter-Glo, 24 h; 0.14% of 370,000 active; AID 652106; Potency, µM (top dose mostly 46.1 µM), actives largely listed as activators; also: nearly all actives have a fitted effect of over 65% in size
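Readout is rescue of growth in alpha-synuclein-expressing yeast, so inhibitors of toxicity appear as activators. Growth after 24 hr at 30 deg C in galactose medium is quantified by luminescence.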
Abeta rescue: compounds reversing amyloid beta toxicity in yeast. yeast expressing A-beta42, growth rescue, OD600, 48 h; response scale: 0% DMSO, 100% iron-clioquinol control. 0.063% of 410,000 active. Potency, µM (highest dose often 46.1 µM), usual class: activators. AID 1347071; also: nearly all actives have a fitted effect of over 55% in size
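Growth rescue measured by 600 nm absorbance after 48 h yeast culture at 30 C with compound. Values normalized between DMSO and an equimolar ferric chloride plus clioquinol control.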
TDP43 rescue: rescues yeast growth from TDP-43 toxicity. TDP-43 expressing yeast growth rescue, BacTiter-Glo, 24 h. 1.8% of 410,000 active. Potency, µM (series often up to 46.1 µM), actives largely listed as activators; also: nearly all actives have a fitted effect of over 50% in size
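Galactose-induced TDP-43 yeast, OD600=0.02, compound pinned; 24 hr, 30 deg C; BacTiter-Glo luminescence for growth. Inhibitors of TDP-43 toxicity read as activators.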
Numbers stand for hits; . = inactive; ? = inconclusive; / = no result shown; [ ] = remark or other dose. Unless noted, calls follow the shape of the dose curve; as a rule, active = well fitted curve in the direction sought with a large enough effect; inconclusive = small, poorly fitted or top-dose-only effect, or another doubt; inactive = no such curve, though single readings can be large; an effect the other way counts as inactive or inconclusive.

SMILES | FUS suppressor | uPA generation | BCR signal inh | aSyn yeast inh | Abeta rescue | TDP43 rescue
COc1ccccc1C(=O)NCCSCc1c(F)cccc1Cl | . | . | . | . | . | .
COc1cccc(CNC(=O)C(C)n2c(=O)cc(-c3ccccc3)c3c(C)nn(C)c32)c1 (stereo unspecified) | . | / | / | / | . | 22µM
COc1ccc(N(C(=O)c2snc(C(N)=O)c2N)C(C(=O)NCc2ccccc2)c2ccc(O)cc2)cc1OC (stereo unspecified) | ? | . | . | . | . | .
Cc1ccc(N=Cc2cc(Cc3ccccc3Cl)cc([N+](=O)[O-])c2O)c(O)c1 | . | 8.9µM | ? | . | . | .
COc1cc2ncc(S(=O)(=O)c3ccccc3)c(N3CCCC(C)C3)c2cc1OC (stereo unspecified) | ? | ? | ? | . | . | 28µM
CC1CCCC(C)N1C(=O)COC(=O)CCc1nc2ccccc2c(=O)[nH]1 (stereo unspecified) | . | . | . | . | . | .
NC(=S)NN=C(Cc1ccccc1)Cc1ccccc1 | . | . | ? | . | ? | 16µM
COc1ccc(CC(=O)NNC(=O)CCc2ccccc2)cc1 | . | . | . | . | . | .
O=C(CSc1c2c(nc3cc(Cl)ccc13)CCCC2)N1CCN(c2ccccc2F)CC1 | . | / | / | / | . | 35µM
COC(=O)C1=C(C(=O)OC)C(c2cc(Cl)ccc2O)c2sc(=O)[nH]c2S1 (stereo unspecified) | . | . | . | 14µM | . | .
CCc1c(C)nc2nncn2c1Nc1ccc(C(C)C)cc1 | . | / | / | / | . | 12.6µM
CCOC(=O)CSc1c(-c2ccc(Cl)cc2)[nH]c2ccccc12 | . | . | . | . | . | .
CC(C)Cn1c(-c2ccc(Br)cc2)c[nH]c1=S | . | . | . | . | 3.2µM | .[0.397 µM]
COc1ccccc1NC(=S)N1CCN(Cc2ccccc2)CC1 | / | . | . | . | . | .
CN(C)CCCNc1ncnc2c1c(-c1ccccc1)cn2-c1ccccc1 | . | ? | ? | . | . | .
C=CCn1c(SCc2c(F)cccc2Cl)nnc1-c1ccco1 | . | . | . | . | . | 13µM
Cc1ccc(SCCC(=O)OCn2nnc3ccccc3c2=O)cc1 | . | . | . | . | . | 35µM
Cn1c(SCc2cccc(C(F)(F)F)c2)nnc1-c1ccco1 | . | . | ? | . | . | 20µM
O=C(CNC(=O)c1ccccc1Br)N/N=C/c1cc(Br)ccc1O | . | ? | . | . | . | .
CC1Cc2ccccc2N1C(=S)NC(=O)c1ccco1 (stereo unspecified) | . | . | . | . | . | ?
N/C(=N\OC(=O)CCC1CCCCC1)c1ccc([N+](=O)[O-])cc1 | / | . | . | . | . | 20µM
O=S(=O)(c1ccc(Br)cc1)N1CCN(c2cc(-c3ccccc3)nc3ncnn23)CC1 | . | / | ? | . | . | .
Cc1ccc(C(=O)N2CCN(S(=O)(=O)c3cc(Br)ccc3Br)CC2)o1 | . | . | . | . | . | 20µM
COc1ccc(C(C)=O)cc1CSc1nnc(Nc2ccccc2C)s1 | . | . | ? | . | . | ?
CCOc1ccc(S(=O)(=O)c2cn(Cc3ccc(C)cc3)c3ccc(OC)cc3c2=O)cc1 | 15.8µM | / | / | / | . | .
SMILES | FUS suppressor | uPA generation | BCR signal inh | aSyn yeast inh | Abeta rescue | TDP43 rescue
CN(C)S(=O)(=O)c1cccc(NC(=O)CCSc2ccc(Cl)cc2)c1 | / | . | . | . | . | .
Cc1oc(-c2ccccc2Cl)nc1CSc1nc2ncccc2[nH]1 | . | / | / | / | . | .
Cc1ccccc1OC(C)C(=O)Nc1ccc2c(c1)OCCO2 (stereo unspecified) | . | ? | . | . | . | 11.2µM
CCC1CCc2c(sc(NC(=O)c3cnccn3)c2C(N)=O)C1 (stereo unspecified) | . | . | . | . | . | .
Cc1onc(-c2ccccc2Cl)c1C(=O)N1CCN(c2cccc(Cl)c2)CC1 | . | 2.2µM | ? | . | . | .
Cc1c(CCNC=O)cc(C)c2c3c(oc12)CCCC3 | / | . | / | . | . | 15.8µM
O=C(COC(=O)Cc1ccc(Cl)cc1Cl)Nc1ccc(OC(F)F)cc1 | / | . | . | . | . | .
COc1ccc(S(=O)(=O)c2cc3cc(OC)ccc3oc2=O)cc1 | . | / | / | / | . | .
COc1cc(-c2noc(C)c2-c2ccc3[nH]ccc3c2)cc(OC)c1OC | ? | 0.562µM | ? | . | . | ?
Nc1ncnc2c1ncn2[C@@H]1O[C@H](COP(=O)(O)OP(=O)(O)OP(=O)(O)OP(=O)(O)OC[C@@H]2O[C@H](n3cnc4c(N)ncnc43)[C@@H](O)[C@H]2O)[C@@H](O)[C@H]1O | / | / | / | 7.31µM | / | /
CO[C@@]1(NC(=O)CSCC#N)C(=O)N2C(C(=O)O)=C(CSc3nnnn3C)CS[C@@H]21 | . | . | . | . | . | .
Cc1ccc(S(=O)(=O)CCC(=O)OCC(=O)c2cc(C)ccc2C)cc1 | . | . | . | . | . | ?
COC(=O)c1ccc([C@H]2CC(=O)O2)cc1 | . | 4.47µM | ? | . | . | .
O=C(NCCc1ccc(F)cc1)c1cc(=O)c2ccccc2o1 | . | . | ? | . | . | 22.4µM
CCOC(=O)N1CCN(C(=O)C[C@@H]2C[C@@]3(C(=O)OCC)CCC=C3N(Cc3cccc4ccccc34)C2=O)CC1 | . | / | / | . | . | 16µM
CCc1ccc(NC2CC(=O)N(c3ccc(OC)cc3OC)C2=O)cc1 (stereo unspecified) | . | . | . | . | . | .
CCCCN(C)C(=O)c1cc2cc3cc(OC)ccc3nc2o1 | . | ? | . | . | . | ?
CCS(=O)(=O)c1ncc(Cl)c(C(=O)N2CCN(c3cccc(Cl)c3)CC2)n1 | . | / | / | / | . | 13µM
CC(C)N(C(=O)CSc1nc2ccc(Cl)cc2[nH]1)c1ccccc1 | . | / | / | / | . | 35µM
CN(CC(=O)Nc1ccc(Br)cc1)S(=O)(=O)c1cccc2nsnc12 | . | / | / | / | . | 22µM
COC(=O)C1=C(C)NC(=O)CC1c1ccc(C(=O)OC)cc1 (stereo unspecified) | . | . | . | . | . | .
COc1ccc(C(=S)N2CCCC2)cc1Br | . | . | ? | . | . | 11.2µM
CCOC(=O)C1=C(C)NC(C)=C(C(=O)OCC)C1c1ccc(O)cc1 | . | . | ? | . | . | .
CC1(C(=O)Nc2ccc3c(c2)OCCO3)CCN1C(=O)C/C=C/c1ccccc1 (stereo unspecified) | . | / | / | . | . | .
Cc1ccc(OCC(=O)Nc2ccc(C)c(S(=O)(=O)N3CCCCC3)c2)c([N+](=O)[O-])n1 | . | . | ? | . | . | 14µM
CCOc1ccc(-c2noc(CSc3nnc(Cc4ccccc4)n3-c3ccc(F)cc3)n2)cc1 | ? | / | / | / | . | ?
